Among all 310,000 compounds or so, about 1,200 (0.39%) were called active. No rule for the calls is given here. These entries were drawn from the full list. Results with a measured potency or affinity are listed apart.
The compounds below were run against Large T antigen (Simian virus 40) (UniProt P03070) (assay: TAg ATPase/helicase activity blockers – biochemical (AID 1903)). Details: SV40 large T antigen ATPase/helicase inhibition assay; at 20 µM; hits give high values.
Chain of Large T antigen (Simian virus 40) (P03070 whole entry, looked up): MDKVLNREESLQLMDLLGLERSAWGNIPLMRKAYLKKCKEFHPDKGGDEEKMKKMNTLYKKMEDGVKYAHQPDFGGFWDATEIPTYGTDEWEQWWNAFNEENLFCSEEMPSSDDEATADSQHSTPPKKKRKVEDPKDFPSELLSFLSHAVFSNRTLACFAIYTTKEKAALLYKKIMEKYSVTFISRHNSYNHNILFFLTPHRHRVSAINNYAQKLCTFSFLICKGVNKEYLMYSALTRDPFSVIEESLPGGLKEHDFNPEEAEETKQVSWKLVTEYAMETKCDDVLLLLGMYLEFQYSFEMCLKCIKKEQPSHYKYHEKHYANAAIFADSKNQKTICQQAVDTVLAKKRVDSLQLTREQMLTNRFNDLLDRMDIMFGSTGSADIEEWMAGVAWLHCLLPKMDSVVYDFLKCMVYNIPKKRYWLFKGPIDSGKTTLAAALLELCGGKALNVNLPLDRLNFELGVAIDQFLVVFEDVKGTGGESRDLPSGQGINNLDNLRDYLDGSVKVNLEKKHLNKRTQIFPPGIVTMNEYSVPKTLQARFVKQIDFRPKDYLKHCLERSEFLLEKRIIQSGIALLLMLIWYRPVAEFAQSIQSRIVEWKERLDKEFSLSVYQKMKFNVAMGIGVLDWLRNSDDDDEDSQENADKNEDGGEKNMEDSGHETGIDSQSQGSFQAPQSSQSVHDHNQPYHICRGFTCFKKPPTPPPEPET

inhibition, inactive:
COc1cccc2cc(C(=O)NNC(=O)c3ccc(Br)cc3)c(=O)oc12 -2.17%, COc1ccc(/C=C/C(=O)Nc2cc(S(=O)(=O)N3CCCCC3)ccc2N2CCCCC2)cc1OC -6.48%, CC/C(=C\C(=O)c1ccncc1)Nc1ccc(Br)cc1 14.6%, O=C(COc1ccccc1C(=O)N/N=C\c1ccc(O)c(O)c1)N/N=C/c1ccc(O)c(O)c1 2.12%, O=C(N/N=C/c1cccc(O)c1)N/N=C/c1cccc(O)c1 18.6%, C=C1CC(C(=O)N/N=C/c2ccccc2)C1 5.07%, Cc1nonc1C(=O)N/N=C/c1cccc(O)c1 8.34%, COc1ccc2c(c1)c(C(=O)N/N=C/c1ccc(OC)c(OC)c1)c(C)n2C 13.7%, COc1ccc2c(c1)c(C(=O)N/N=C/c1cccc(O)c1)c(C)n2C 14.4%, CC(C)(C)c1ccc(/C=N/NC(=O)C2CCCC2)cc1 13.3%, Cc1nonc1C(=O)N/N=C/c1ccccc1 -0.19%, Cc1ccc2[nH]c(=O)c(CN(CC3CCCO3)S(=O)(=O)c3c(C)ccc4nsnc34)cc2c1 (configuration not stated) -0.695%, CC(C)CC(CO)N1CCN(C(=O)c2ccccc2)CCC1=O (configuration not stated) 16.2%, CSc1ncc(Cl)c(C(=O)Nc2ccccc2[N+](=O)[O-])n1 30.7%, O=C1CC2(CCN(C(=O)c3cccc([N+](=O)[O-])c3)CC2)Oc2ccccc21 22.7%, COCc1ccc(C(=O)N2CCCC(Nc3ccc(C(C)C)cc3)C2)o1 (configuration not stated) 23.2%, CCCC(c1nnnn1Cc1ccco1)N1CCN(c2ccccc2)CC1 (configuration not stated) 24%, Cc1cc(Br)ccc1NC(=O)CN1C(=S)NC(C)(C)CC1C (configuration not stated) 5.62%, CN1C(=O)c2ccc(C(=O)NCc3ccc4c(c3)OCO4)cc2C1=O 4.66%, O=C(N/N=C/c1ccc2c(c1)OCO2)C1CC1 -8.98%, Oc1ccc(/C=N/N(c2ccccc2)c2ccccc2)cc1O 20.4%, O=C(N/N=C/c1ccsc1)C1CC1 14.3%, O=C(/C(=N/N=C/c1ccc(O)c(O)c1)c1ccccc1)c1ccccc1 32.3%, Cc1cccc(OCc2nnc(SCC(=O)Nc3ncc(C)s3)o2)c1 3.87%, O=C1Nc2ccccc2C1=Nc1ccc(Br)cc1 4.56%, O=C1Nc2ccccc2/C1=N\N1CCOCC1 27.9%, O=C(O)CCCCCNS(=O)(=O)c1cccc2c1C(=O)c1ccccc1C2=O 27%, COc1ccccc1NCCC(=O)O 26.5%, O=C(NCC(c1ccc(F)cc1)N1CCOCC1)c1cccnc1Sc1ccc(Cl)cc1 (configuration not stated) 11.1%, Nc1n[nH]c(=S)n1-c1ccc(Cl)cc1 5.6%, COc1ccccc1-n1cnc2cc(NCc3ccccc3O)ccc21 33.3%, CCCn1cnc2cc(NCc3cccc(OC)c3)ccc21 36.7%, CCCn1cnc2cc(NCc3ccccc3O)ccc21 33.9%, CCn1cnc2cc(NCc3ccccc3Cl)ccc21 21.6%, CCCCN(C(=O)CCCSc1nc2ccccc2[nH]1)c1c(N)n(Cc2ccccc2)c(=O)[nH]c1=O 3.22%, Cc1cccc(N/N=C(\C#N)S(=O)(=O)C(C)(C)C)c1 8.77%, O=C(O)CCCNC(=O)Cc1ccccc1 2.55%, O=C(Cc1cccs1)NNC(=O)c1ccc(F)cc1 8.96%, Cc1cc(Nc2ccccc2Cl)c2ccccc2n1 8.12%, C=CCOc1ccccc1CNc1cccc(F)c1 -2.23%, COc1cccc(CNc2ccc3[nH]c(=O)[nH]c3c2)c1OCc1ccccc1Cl 37%, C=CCOc1ccccc1CNc1ccc2c(c1)OCCO2 25.8%, COc1cccc(CNc2ccc(C(=O)O)cc2)c1OCc1ccccc1 7.38%, C=CCOc1c(CNc2cccc(C(=O)O)c2)cccc1OC 9.77%, C=CCOc1c(CNc2ccc(C(=O)O)cc2)cccc1OC 9.8%, COc1ccc2nc(NC(=O)C3CCN(C(=O)c4ccco4)CC3)sc2c1 -5.44%, Cc1ccc(NC(=O)c2ccc(F)cc2)cc1S(=O)(=O)N1CCCCCC1 7.24%, COCCn1c(=O)[nH]c2cc(C(=O)Nc3ccc(OC)c(Cl)c3)ccc2c1=O 4.08%, O=c1c(/C=N/Nc2ccccc2)c(Sc2nnnn2-c2ccccc2)nc2ccccn12 0.84%, O=C(O)c1ccccc1N/N=C/c1c(Sc2nnnn2-c2ccccc2)nc2ccccn2c1=O 13.1%, O=C(COc1ccc([N+](=O)[O-])cc1)Nc1ccc2c(c1)nc1n2CCOC1 14.9%, Cc1ccc(C(=O)CN(Cc2ccccc2)C2=NCCS2)cc1 -1.42%, c1ccc2c(c1)C(=Nn1cnnc1)c1ccccc1-2 3.9%, C=CCN1C(=O)/C(=N/n2cnnc2)c2ccccc21 25.4%, O=C(c1ccco1)N1CCC(c2nc3c(nnn3Cc3ccc(F)cc3)c(=O)[nH]2)CC1 12.3%, Cc1ccc(NC(=O)COC(=O)CCC(=O)c2cccs2)cc1S(=O)(=O)N1CCOCC1 14.2%, CC12CC3CC(C)(C1)CC(C(O)CN1CCOCC1)(C3)C2 (configuration not stated) 3.1%, COc1cc(/C=N/N=C(\N)c2nonc2N)cc(OC)c1O 36.3%, COc1ccc(/C=N/N=C(\N)c2nonc2N)cc1OC 22.7%, N/C(=N\N=C\c1cccc(O)c1)c1nonc1N 18.6%, N/C(=N\N=C\c1ccc(O)cc1)c1nonc1N 23.1%, CCOC(=O)c1c(NC(=S)N2CCN(C)CC2)sc(C)c1-c1ccccc1 9.17%, CCOC(=O)C1=C(O)C(=O)N(c2ccc(S(N)(=O)=O)cc2)C1c1ccc([N+](=O)[O-])cc1 (configuration not stated) 5.61%, Cc1ccc(NC(=O)Cc2ccsc2)cc1Cl 8.34%, C=CCC(C#Cc1ccc(C)cc1)N(CC)CC (configuration not stated) 2.04%, COCCNC(=O)CN(C(=O)CCC(=O)Nc1ccccn1)c1ccc(F)cc1 2.44%, N#Cc1ccccc1-c1ccccc1C(=O)N1CCCCC1 5.76%, O=C(Nc1cccc(O)c1)c1ccc2c(c1)C(=O)N(Cc1ccco1)C2=O 8.23%, Cc1cccc(C(=O)Nc2ccc(NC(=O)c3ccccc3)cc2)c1 2.43%, COc1cc(C(=O)Nc2ccc(C(=O)O)cc2)ccc1OC(C)=O 17.2%, O=C(Nc1ccc(O)cc1)c1ccc2c(c1)C(=O)N(Cc1ccccc1)C2=O 35.7%, Cc1cccc(C(=O)Nc2ccc(C(=O)Nc3ccc(O)cc3)cc2)c1 8.66%, O=C(Nc1ccccc1O)c1ccc2c(c1)C(=O)N(N1C(=O)c3ccccc3C1=O)C2=O 5.64%, CCc1ccc(NC(=O)c2ccc3c(c2)C(=O)N(Cc2ccco2)C3=O)cc1 9.22%, COC(=O)c1ccc(NC(=O)c2ccc(OC(C)=O)c(OC)c2)cc1 4.68%, CCCOC(=O)c1ccc(NC(=O)CSC2=Nc3ccccc3C3CC=NN23)cc1 (configuration not stated) 7.1%, CCCCNC(=O)c1cc2c(C)cc(C)cc2[nH]1 4.47%, COc1ccc(S(=O)(=O)n2nc(-n3c(C)ccc3C)c3c(F)cccc32)cc1OC 2.54%, COc1ccc(S(=O)(=O)N2CCN(c3ccc(C)cc3C)CC2)cc1OC 7.1%, CCn1cc(C(=O)N2CCN(c3ccc(OC)cc3)CC2)c(=O)c2cc(S(=O)(=O)N3CCCCC3)ccc21 15.4%, CN1CCN(C(=O)C2CCCN(S(=O)(=O)c3ccccc3)C2)CC1 (configuration not stated) 7.31%, CC1Cc2cc(/C=C3/SC(=S)N(C)C3=O)ccc2O1 (configuration not stated) 0.875%, O=C(COc1ccc2c3c(c(=O)oc2c1)CCCC3)N1C[C@H]2C[C@@H](C1)c1cccc(=O)n1C2 3.64%, N#C/C(=C\c1cccnc1)C(=O)Nc1ccc(Cl)cc1 14.4%, CCN(CC)C1CC(=O)N(c2cccc(C)c2)C1=O (configuration not stated) 0.27%, O=C1CC(N2CCSCC2)C(=O)N1c1cccc(Br)c1 (configuration not stated) 10.7%, COC(C/C=C\[C@H](O)[C@@H](C)OCc1ccccc1)OC 2.9%, CC1(C)Cc2c(c(N3CCOCC3)nc3sc(-c4ccc(C(=O)O)o4)c(N)c23)CO1 21.9%, COC(=O)c1ccc(-c2sc3nc(N4CCOCC4)c4c(c3c2N)CC(C)(C)OC4)o1 -1.68%, COC(=O)c1ccccc1NS(=O)(=O)c1ccc(Cl)nc1 4.72%, N#CC1=C(N)OC2=C(C(=O)CCC2)C1c1cccs1 (configuration not stated) 23%, O=C(NCC(c1cccnc1)N1CCN(c2ccccc2)CC1)C1CCCCC1 (configuration not stated) 2.45%, O=C(NCC(c1cccnc1)N1CCN(c2ccc(F)cc2)CC1)C1CCCCC1 (configuration not stated) 18.4%, CCN(c1ccccc1)c1nc2ccsc2c(=O)s1 3.95%, COc1ccc(S(=O)(=O)N2CC=C(C(=O)Nc3ccc(NC(C)=O)cc3)CC2)cc1 8.65%, COc1ccc(N(CC(=O)NCCC2=CCCCC2)S(C)(=O)=O)cc1 1.47%, NS(=O)(=O)c1ccc(NC(=O)COC(=O)COc2ccccc2)cc1 3.76%

— PubChem BioAssay AID1903 (Southern Research Specialized Biocontainment Screening …, 2009)
